Source: PubChem BioAssay (NCATS)
Inconclusive results are not listed. Entries that show only a call come without a potency. Unmarked numbers belong to inactive results. Calls of active or inactive are those of the source. Calls follow the shape of the dose curve; as a rule, active = well fitted curve in the direction sought with a large enough effect; inconclusive = small, poorly fitted or top-dose-only effect, or another doubt; inactive = no such curve, though single readings can be large; an effect the other way counts as inactive or inconclusive.

assay: qHTS of pediatric cancer cell lines to identify multiple opportunities for drug repurposing: Primary screen for BT-37 cells (AID 1347094); settings: BT-37 viability, CellTiter-Glo luminescence, 48 h; series mostly up to 57.3 µM; activity change, negative = cytotoxic: at the top concentration
Outline: (§1)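 Primary screen of approved and investigational compounds on cells in growth media at 37 degrees C, 5% CO2. MIPE set at 11-point and NPC set at 8-point dilutions; viability scored by ATP-based luminescence at 48 hours.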
Potency is read from the fitted curve at half-maximal effect.

| SMILES | Potency | activity change, negative = cytotoxic [%] |
| --- | --- | --- |
| NC(=O)c1cnccn1 | inactive | – |
| CCn1cc(C(=O)O)c(=O)c2cc(F)c(N3CCNC(C)C3)c(F)c21 (stereo not drawn) | inactive | – |
| NS(=O)(=O)c1cc2c(cc1Cl)NC=NS2(=O)=O | inactive | – |
| O=C(O)COCCN1CCN(C(c2ccccc2)c2ccc(Cl)cc2)CC1 (stereo not drawn) | inactive | – |
| CCOC(=O)C1=C[C@]2(CC)CCCN3CCc4c(n1c1ccccc41)[C@@H]32 | – | -19.3 |
| CCC(C)N(C)C(=O)c1cc2ccccc2c(-c2ccccc2Cl)n1 (stereo not drawn) | – | -12.9 |
| OC(CCN1CCCCC1)(c1ccccc1)C1CC2C=CC1C2 (stereo not drawn) | inactive | – |
| OC(CN1CCC(Cc2ccc(F)cc2)CC1)c1ccc(Cl)cc1 (stereo not drawn) | inactive | – |
| Cc1ccccc1C(OCCN(C)C)c1ccccc1 (stereo not drawn) | inactive | – |
| O=NN(CCCl)C(=O)NCCCl | inactive | – |
| Cc1[nH]c(=O)c(C#N)cc1-c1ccc2nccn2c1 | inactive | – |
| CC(C)NCC(O)COc1ccc(COCCOC(C)C)cc1 (stereo not drawn) | inactive | – |
| Nc1ccc(S(=O)(=O)Nc2ccnn2-c2ccccc2)cc1 | inactive | – |
| CC(C)(Sc1ccc(CCN(CCCCC2CCCCC2)C(=O)NC2CCCCC2)cc1)C(=O)O | 21.7 µM (active) | – |
| Nc1nc2c(ncn2COCCO)c(=O)[nH]1 | inactive | – |
| CC(=O)Oc1ccccc1C(=O)O | inactive | – |

| SMILES | Potency | activity change, negative = cytotoxic [%] |
| --- | --- | --- |
| c1ccc([C@H]2CN3CCSC3=N2)cc1 | inactive | – |
| O=C1CCC(N2C(=O)c3ccccc3C2=O)C(=O)N1 (stereo not drawn) | inactive | – |
| CC(C[N+](C)(C)C)OC(N)=O (stereo not drawn) | inactive | – |
| Cc1cnc(NC(=O)C2=C(O)c3ccccc3S(=O)(=O)N2C)s1 | inactive | – |
| Oc1ccc(C2CNCCc3c2cc(O)c(O)c3Cl)cc1 (stereo not drawn) | inactive | – |
| C1COC(NC(C2CC2)C2CC2)=N1 | inactive | – |
| Clc1cccc(Cl)c1NC1=NCCN1 | inactive | – |
| CC(C)C[C@H](NC(=O)[C@@H](O)[C@H](N)Cc1ccccc1)C(=O)O | 27.3 µM (active) | – |
| O=C1CCc2cc(OCCCCc3nnnn3C3CCCCC3)ccc2N1 | inactive | – |
| N[C@@H]1CONC1=O | inactive | – |
| O=c1n(CCCN2CCN(c3cccc(Cl)c3)CC2)nc2ccccn12 | inactive | – |
| O=c1[nH]cnc2[nH]ncc12 | inactive | – |
| CNC[C@H](O)c1cccc(O)c1 | inactive | – |
| NCCCC(N)(C(=O)O)C(F)F (stereo not drawn) | inactive | – |
| CCCC(CCC)C(=O)O | inactive | – |
| CC(C)(C)NCC(O)c1ccc(O)c(CO)c1 (stereo not drawn) | inactive | – |

assay: qHTS of pediatric cancer cell lines to identify multiple opportunities for drug repurposing: Primary screen for NB-EBc1 cells (AID 1347095); settings: NB-EBc1 neuroblastoma viability, CellTiter-Glo luminescence, 48 h; series mostly up to 46 µM; activity change, negative = cytotoxic: at the top concentration
Outline: as §1

| SMILES | Potency | activity change, negative = cytotoxic [%] |
| --- | --- | --- |
| NC(=O)c1cnccn1 | inactive | – |
| CCn1cc(C(=O)O)c(=O)c2cc(F)c(N3CCNC(C)C3)c(F)c21 (stereo not drawn) | inactive | – |
| NS(=O)(=O)c1cc2c(cc1Cl)NC=NS2(=O)=O | inactive | – |
| O=C(O)COCCN1CCN(C(c2ccccc2)c2ccc(Cl)cc2)CC1 (stereo not drawn) | inactive | – |
| CCOC(=O)C1=C[C@]2(CC)CCCN3CCc4c(n1c1ccccc41)[C@@H]32 | inactive | – |
| CCC(C)N(C)C(=O)c1cc2ccccc2c(-c2ccccc2Cl)n1 (stereo not drawn) | – | 10.9 |
| OC(CCN1CCCCC1)(c1ccccc1)C1CC2C=CC1C2 (stereo not drawn) | inactive | – |
| Cc1ccccc1C(OCCN(C)C)c1ccccc1 (stereo not drawn) | inactive | – |
| Cc1[nH]c(=O)c(C#N)cc1-c1ccc2nccn2c1 | inactive | – |
| CC(C)NCC(O)COc1ccc(COCCOC(C)C)cc1 (stereo not drawn) | inactive | – |
| Nc1ccc(S(=O)(=O)Nc2ccnn2-c2ccccc2)cc1 | inactive | – |
| CC(C)(Sc1ccc(CCN(CCCCC2CCCCC2)C(=O)NC2CCCCC2)cc1)C(=O)O | 20.9 µM (active) | – |
| Nc1nc2c(ncn2COCCO)c(=O)[nH]1 | – | -2.56 |
| CC(=O)Oc1ccccc1C(=O)O | inactive | – |
| c1ccc([C@H]2CN3CCSC3=N2)cc1 | inactive | – |
| O=C1CCC(N2C(=O)c3ccccc3C2=O)C(=O)N1 (stereo not drawn) | inactive | – |

| SMILES | Potency | activity change, negative = cytotoxic [%] |
| --- | --- | --- |
| Nc1nc2ccc(OC(F)(F)F)cc2s1 | – | 5.68 |
| CC(C[N+](C)(C)C)OC(N)=O (stereo not drawn) | inactive | – |
| CCOC(=O)N1CCC(=C2c3ccc(Cl)cc3CCc3cccnc32)CC1 | 20.9 µM (active) | – |
| Cc1cnc(NC(=O)C2=C(O)c3ccccc3S(=O)(=O)N2C)s1 | inactive | – |
| Oc1ccc(C2CNCCc3c2cc(O)c(O)c3Cl)cc1 (stereo not drawn) | inactive | – |
| C1COC(NC(C2CC2)C2CC2)=N1 | inactive | – |
| Clc1cccc(Cl)c1NC1=NCCN1 | inactive | – |
| O=C1CCc2cc(OCCCCc3nnnn3C3CCCCC3)ccc2N1 | inactive | – |
| N[C@@H]1CONC1=O | inactive | – |
| O=c1n(CCCN2CCN(c3cccc(Cl)c3)CC2)nc2ccccn12 | inactive | – |
| O=c1[nH]cnc2[nH]ncc12 | inactive | – |
| CNC[C@H](O)c1cccc(O)c1 | inactive | – |
| NCCCC(N)(C(=O)O)C(F)F (stereo not drawn) | inactive | – |
| CCCC(CCC)C(=O)O | inactive | – |
| CC(C)(C)NCC(O)c1ccc(O)c(CO)c1 (stereo not drawn) | inactive | – |
